Data: PubChem BioAssay (Tox21)
Inconclusive results are not listed. A call without a number means that no potency is given here. Values without a mark were called inactive. The source made the active and inactive calls. Calls come from the whole dose curve; as a rule, active = well fitted cell-killing curve with a large enough effect in the repeat runs; inconclusive = weak or mixed curves, or effect the other way; inactive = flat fitted curve, though single readings scatter.

Key:
[1] = cAMP Responsive Elements (CRE) small molecule antagonists, cell-based qHTS assay: qHTS cell viability counter screen (AID 2060913); note: nearly all actives have a fitted effect of over 40% in size
Outline: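 HEK293T CRE-bla, 2,000 cells/well, 18 h preincubation; cpd in DMSO + NKH477 0.25 uM final, 3 h 37 C/5% CO2; LiveBLAzer 2 h RT, then CellTiter-Glo 30 min RT, luminescence.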

[2] = cAMP Responsive Elements (CRE) small molecule agonists, cell-based qHTS assay: qHTS cell viability counter screen (AID 2060914); note: nearly all actives have a fitted effect of over 50% in size
Outline: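 In the same wells as the reporter read, viability of CRE-bla HEK 293T cells was quantified by CellTiter-Glo luminescence after a 3 h compound exposure.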

| SMILES | Potency [1] | Potency [2] | viability change, negative = cytotoxic [1] | activity change, negative = cytotoxicity [2] |
| --- | --- | --- | --- | --- |
| COc1ccc(CCC(C)=O)cc1 | inactive | inactive |  |  |
| CCCCCCCC/C=C\CCCCCCCC(=O)OC[C@@H](O)[C@H]1OC[C@H](O)[C@H]1O | inactive | inactive |  |  |
| CC1(N)CCC(C(C)(C)N)CC1 (stereo unspecified) | inactive | inactive |  |  |
| O=C1CCC(C2CCCCC2)CC1 | inactive | inactive |  |  |
| NC(=O)c1ncn([C@@H]2O[C@H](CO)[C@@H](O)[C@H]2O)n1 | inactive | inactive |  |  |
| CC1(C)OC(=O)Nc2ccc(Br)cc21 | inactive | inactive |  |  |
| CC(COc1ccccc1)NC(C)C(O)c1ccc(O)cc1 (stereo unspecified) | inactive | inactive |  |  |
| COc1nc(N)nc2c1ncn2[C@@H]1O[C@H](CO)[C@@H](O)[C@@H]1O | inactive | inactive |  |  |
| O=C1CCCCC1C1CCCCC1 (stereo unspecified) | inactive | inactive |  |  |
| CCOC(=O)CN1CCCC1=O | inactive | inactive |  |  |
| C=O | inactive | inactive |  |  |
| C#CC(O)CCC (stereo unspecified) | inactive | inactive |  |  |
| C=CCn1cc[n+](C)c1 | inactive | inactive |  |  |
| CN1N=C(C(N)=O)CCC1=O | inactive | inactive |  |  |
| ONc1ccccc1 | inactive | inactive |  |  |
| CCCCCCO | inactive | inactive |  |  |
| COc1cc(C=O)ccc1OC(=O)C(C)C | inactive | inactive |  |  |
| C=CC(=O)OCCOc1ccccc1 | inactive | inactive |  |  |
| CCCCCCCCCCCCCCCCCCOCC(O)CO (stereo unspecified) | inactive | inactive |  |  |
| CC(C)CC(=O)O | inactive | inactive |  |  |
| O/N=C/C=N/O | inactive | inactive |  |  |
| CCCCCOC(=O)COc1cc(N2C(=O)C3=C(CCCC3)C2=O)c(F)cc1Cl | inactive | inactive |  |  |
| CCCCCCCCCCCCCOC(=O)CCSCCC(=O)OCCCCCCCCCCCCC |  |  | 3.07% [at 18.9 µM] | -4.92% [at 18.9 µM] |
